Among all 53,000 sequences or so, about 3,700 (7%) were called active. This is one part of a sample in which actives are shown more often than they occur. Values without a mark were called inactive.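 How the source made its calls: active means gene knockdowns whose robust z-score for IL-1 alpha signal is at least 2 or at most -2, so actives lie on both sides; inactive means the rest.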
Assay: Components of the Cytosolic LPS Sensing Pathway: Gene Identification via Genome-wide siRNA Screen;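 further: robust z of the log signal after scaling to non-targeting control siRNA wells of the plate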
Settings: RAW264.7 macrophages, IL-1a HTRF, actives lie on both sides, screened at 100 nM (by protocol), cells primed 5 h with Pam3CSK4 first
Method in brief: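 Read-out: IL-1a HTRF on supernatant, divided by plate negative-control median ×100, log-transformed and converted to robust z-score. Cells were RAW264.7 given 100 nM siRNA, Pam3CSK4-primed 5 hours, then LipidA-transfected 24 hour.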

| Sequence | z-score |
| --- | --- |
| GGACCAAGGCUUUAUGAACTT against Crygn | 0.404 |
| GGUUUCGUCUUGAUAUCUATT against Trpc1 | -0.417 |
| GGAGUUCCUAUUUAAUCCCTT against Hoxb8 | -0.419 |
| CCACAUCUGAGACUAUUCATT against Crhr1 | 2.46 (active) |
| GGUCAAGAGUGCCCUAAAATT against Olfr398 | -1.63 |
| GGGUAUGGUUUCAUCACUUTT against Boll | -2.71 (active) |
| GCCAUCGAUGUACUGAGCUTT against Psme2 | 0.525 |
| GCCAACCAUCAGUUUAUACTT against Mboat1 | -0.31 |
| GGGACUUUGAUUUUGAGAGTT against Ppp1r3f | -1.58 |
| GGGAUUAAUAUCAUACCGATT against Slc30a5 | -1.33 |
| GGGAGAAAGAUUGUAACUATT against 1110032A03Rik | -1.05 |
| GGCAUUCUGUGAGACACAATT against Exosc10 | 0.389 |
| GGGUUCAAAUAGUUUACCUTT against Tmem33 | 0.156 |
| GGAGAAAUUCGACUGAAAATT against Pcdhb13 | 3.47 (active) |
| GCUAGUUAUCUAAUCUCUGTT against Nuak1 | 2.79 (active) |
| GGAAGCUAUGAACAAUACATT against Sulf2 | 0.00856 |
| GGAAGAUUUCUUCAAACGCTT against Lhx4 | -0.167 |
| GGAGAAACAGAAGUAUUGATT against Nsa2 | -0.559 |
| GGAAACAAAUGAGUGCCUGTT against Bloc1s5 | 2.02 (active) |
| CCUGCUUACCAAAGAAUCCTT against Klf11 | -0.884 |
| CCCUCACAACUUGAAGGACTT against Ccnk | -0.882 |
| GGAUAAGAAGAUGAGGCAGTT against Mns1 | -0.0977 |
| GCUCUAGACAUAUGAGGCUTT against Wee2 | -0.0864 |

| Sequence | z-score |
| --- | --- |
| CCUGUUUCGUAGAUUGUUUTT against Eftud2 | -0.35 |
| GCUACCUCUGACGACCAAGTT against Slc23a3 | 1.11 |
| GGACAAAUGGUAUUGUAGUTT against Coa5 | -1.72 |
| GGAACCACUGCUUUCAAAATT against Cd36 | 0.83 |
| GGUUCAAUUCACAGAGCGCTT against Mrpl21 | 1.37 |
| CCGUGGGUUUUUUGAAUCUTT against Slc6a1 | 2.63 (active) |
| GGAUCCGUGCUGAAGUUUUTT against Cep20 | -0.338 |
| GGACAACAUGAACUGUCAGTT against Snrpd3 | -2.74 (active) |
| GGUAAUCUCCAAAAAACCATT against Lilra6 | -0.863 |
| GGGAUUUCUUACCCUGUUUTT against Prr7 | -0.222 |
| GCUCGAGAGUACUGUAGGCTT against Kat8 | -2.41 (active) |
| GGAACCCUUUUCAAAAGAGTT against Bclaf3 | 0.112 |
| CGGCGGUUUAAUGAAAAUATT against Cbfa2t2 | -2.58 (active) |
| GGUAGACACACACAUUCAUTT against Ampd3 | 0.633 |
| GCGUAUAAGCUCAGUAGACTT against Phlpp1 | 1.06 |
| GCUUUAUGAGUUCACGGAGTT against Prkab2 | 1.02 |
| CCCACUCUUUGUGUACUGATT against Olfr262 | -2.1 (active) |
| GGAGUGUAUGCAGAAGUUUTT against Dnajc24 | 1.49 |
| GGCUGUGAAGAACUGGCAGTT against Rnaseh2a | 1.85 |
| GGCCAAAGAAGAAAGUGACTT against Opn3 | -2.72 (active) |
| GCUCCCAUUAUCAUUCAAATT against D3Ertd751e | 1.67 |
| GGAAAAAGAGGAUGAGUGCTT against Gm4861 | 2.01 (active) |
| GCAACAUAUGGUAUACUGUTT against Mdm4 | 1.41 |

| Sequence | z-score |
| --- | --- |
| GCCAGUACUCUGCUUGUGATT against Naif1 | -1.64 |
| GCCAUUGGAGUAUAUCUUGTT against Olfr873 | -0.273 |
| GCGAUUGAAGUCUCAGGGATT against Nrde2 | -1.03 |
| CCAUUCUCCUCAGAUACUCTT against Slc25a17 | -1.38 |
| GGCAUUUCGUGGAUCACCGTT against Mtg2 | -1.56 |
| GGAGUUGCAUCACUUGCUCTT against BC016579 | 0.441 |
| CGGAAUCAUACAUUGGUUCTT against Zfp217 | 1.22 |
| GGCAAACCAGGAAAAGGUCTT against Abhd2 | -2.33 (active) |
| GCACUGUUCGUUUUUGUUUTT against Astn1 | 0.275 |
| GGGCUUCAACACUGAGAAGTT against Arl4d | -1.04 |
| GGACUGAUAGAGGACUUCCTT against Bloc1s6 | -0.56 |
| GCAAGACGCACUGUUACUGTT against Fam214a | 0.196 |
| GGAUUUGAGUUGAAGCGUGTT against Zscan20 | -0.129 |
| GGGCGACUUUAGCUUUUAUTT against Pced1b | 2.51 (active) |
| GGUCAUCUUACAGUUUAAATT against Smap2 | 0.593 |
| CGACAGAGGAAAACAUAAATT against St13 | -2.55 (active) |
| GGACACAGGACUCUACACCTT against Psg16 | 0.293 |
| GGAAACGUGGGCAUGAUCATT against Olfr944 | -0.239 |
| CCUCAUCCAACAUACCUAUTT against Olfr665 | -0.665 |
| GGACUUGAUGACAGUGAAUTT against Strada | -2.27 (active) |
| GCACAUCUUGGACCGUUUCTT against Lhx3 | 0.851 |
| GGUGAAGAGUGAUUUUAAUTT against Il10 | 1.03 |
| GGACUGUGCAACUUUGUGGTT against Timp3 | -0.634 |

From PubChem BioAssay AID1508600 (Functional Genomics Laboratory (NCATS/FGL), 2020)
